Sampled rows, rich in hits. Any-hit rate of the full collection: about 19%.
Pf growth 48h = inhibits P. falciparum growth in the first generation, 48 h. AID 504832. Potency, µM (top dose mostly 28.7 µM), actives largely listed as inhibitors. P. falciparum luciferase growth in erythrocytes, 48 h. actives 5.9% (n = 310,000)
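In quantitative HTS format, infected erythrocytes bearing luciferase-reporter parasites were treated for a single generation at 37 C. Luminescence after adding detection reagent served as the growth measure.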
MARV entry inh = inhibitors of Marburg virus binding or cell entry; Marburg virus pseudotyped entry inhibition, cell reporter; Potency, µM (titrated, usually from 37.8 µM), actives largely listed as inhibitors; actives 1.8% (n = 300,000); calls by dose curve; tested in HEK293 cells
LASV entry inh = inhibitors of Lassa virus binding or cell entry; Lassa virus pseudotype entry inhibition, cell reporter; Potency, µM (top dose mostly 37.9 µM), usual class: inhibitors; actives 1.2% (n = 300,000); calls by dose curve; tested in HEK293 cells; note: nearly all actives have a fitted effect of over 50% in size
Shiga inhibitor = Shiga toxin inhibition | AID 2315 | inhibition, % at 38.7 µM | Vero cells, Shiga toxin protein synthesis inhibition reporter | actives 9.2% (n = 290,000); in the data active = inhibition mostly above about 28%, no sharp cut-off; inactive = mostly below about 43%
Cycloheximide cs = counter-screen for Shiga toxin inhibitors: cycloheximide protein synthesis inhibition; cell reporter, cycloheximide protein synthesis inhibition counterscreen; max response, %; actives 12% (n = 300,000); in the data active = max response mostly above about 13%, no sharp cut-off; inactive = mostly below about 14%; note: read at 38.3 µM for the half of the compounds with a filed dose
Pf growth 96h = P. falciparum growth inhibition at 96 hour, primary screen for plastid delayed-death inhibitors; P. falciparum luciferase reporter growth, 96 h; Potency, µM (doses to about 28.7 µM), usual class: inhibitors; actives 6.9% (n = 320,000); AID 504834
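Compounds incubated with erythrocytes infected by luciferase-expressing P. falciparum (2% hematocrit, 0.05% parasitemia final) for 96 hours, 37 C in 5% CO2. Growth inhibition scored as decreased luciferase luminescence.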
A number is an active result; ! = not active in a repeat; [ ] = another dose, or the depositor's remark. Unless noted, calls come from the whole dose curve; as a rule, active = well fitted inhibition curve with a large enough effect; inconclusive = small, poorly fitted or top-dose-only effect, or another doubt; inactive = no such curve, though single readings can be large or run the other way.

Results for Cc1ccn2c(=O)cc(COc3ccc(NC(=O)COc4ccccc4)cc3)nc2c1 ?
LASV entry inh: inactive

Results for CC(C)C(c1nnnn1C1CCCCC1)N1CCCc2ccccc21 (stereo unspecified) ?
Pf growth 48h: 9.3µM; MARV entry inh: inconclusive; LASV entry inh: inactive; Shiga inhibitor: inactive; Cycloheximide cs: inactive; Pf growth 96h: inactive

What do the screens show for `CC(CCc1ccccc1)N1CCN(Cc2ccccc2)CC1` (stereo unspecified)?
Pf growth 48h: inactive; MARV entry inh: inactive; LASV entry inh: inconclusive; Shiga inhibitor: inactive; Cycloheximide cs: inactive; Pf growth 96h: 12µM

Results for Cc1cc(C(=O)CSc2nncs2)c(C)n1-c1c(C)n(C)n(-c2ccccc2)c1=O ?
Pf growth 48h: inactive; MARV entry inh: inactive; LASV entry inh: inactive; Shiga inhibitor: inactive; Cycloheximide cs: inactive

How did CCC(C)C(=O)N1CCCC(c2nc(-c3cccs3)no2)C1 (stereo unspecified) do in these assays?
Pf growth 48h: inactive; MARV entry inh: inactive; LASV entry inh: inconclusive; Shiga inhibitor: 100.9; Cycloheximide cs: 31.0

What do the screens show for `O=C(NCCCN1CCOCC1)c1ccc2c(c1)N(Cc1ccccc1F)C(=O)c1ccccc1S2=O` (stereo unspecified)?
Pf growth 48h: inactive; MARV entry inh: inconclusive; LASV entry inh: inconclusive; Shiga inhibitor: inactive; Cycloheximide cs: inactive; Pf growth 96h: 15µM

Results for CCOC(=O)C1=CSC2=NS(=O)(=O)CCN12 ?
Pf growth 48h: inactive; MARV entry inh: inactive; LASV entry inh: inactive; Shiga inhibitor: inactive; Cycloheximide cs: inactive; Pf growth 96h: inactive

Results for Cc1nc2c(-c3ccc(Cl)cc3)c(C)[nH]n2c(=O)c1Cc1ccccc1 ?
Pf growth 48h: inconclusive; MARV entry inh: 3.98µM; LASV entry inh: inconclusive; Shiga inhibitor: inactive; Cycloheximide cs: inactive; Pf growth 96h: inactive

How did O=C(NCc1ccco1)c1cnc2sccn2c1=O do in these assays?
Pf growth 48h: inactive; Shiga inhibitor: inactive; Cycloheximide cs: inactive; Pf growth 96h: inactive

How did CN(C)N1C(N)=C(C#N)C(c2cccc3ccccc23)C2=C1CC(c1ccccc1)CC2=O (stereo unspecified) do in these assays?
Pf growth 48h: 9.3µM; MARV entry inh: inconclusive; LASV entry inh: inconclusive; Shiga inhibitor: inactive; Cycloheximide cs: inactive; Pf growth 96h: inconclusive

Results for O=C(NCc1ccc2c(c1)OCO2)C(C(=O)c1ccccc1)n1cc(Cl)ccc1=O (stereo unspecified) ?
Pf growth 48h: inactive; MARV entry inh: inactive; LASV entry inh: inactive; Shiga inhibitor: inactive; Cycloheximide cs: inactive; Pf growth 96h: inactive

How did CCCCN(CC)CCNC(=O)c1cc2c(=O)[nH]c3ccc(C)cc3c2s1 do in these assays?
Pf growth 48h: 8.28µM; MARV entry inh: 5.01µM; LASV entry inh: inconclusive; Shiga inhibitor: inactive; Cycloheximide cs: inactive; Pf growth 96h: inactive

Results for CC(C)=C(C#N)c1nc2ccccc2s1 ?
Pf growth 48h: inactive; MARV entry inh: inactive; LASV entry inh: inactive; Shiga inhibitor: inactive; Cycloheximide cs: inactive

What do the screens show for `COc1ccc2c(c1OC)CN1CCc3cc4c(cc3[C@H]1C2)OCO4`?
Pf growth 48h: 3.7µM; Pf growth 96h: 0.721µM

How did C=CCc1ccccc1OCC(O)CN1CCN(c2ccccc2OC)CC1 (stereo unspecified) do in these assays?
Pf growth 48h: inconclusive; MARV entry inh: inconclusive; LASV entry inh: inconclusive; Shiga inhibitor: inactive; Cycloheximide cs: inactive; Pf growth 96h: inconclusive

How did Cn1c(SCC(=O)Nc2ccc3nc(SCC(=O)N4CCCC4)sc3c2)nnc1-c1ccccc1 do in these assays?
Pf growth 48h: 9.3µM; MARV entry inh: inactive; LASV entry inh: inactive; Shiga inhibitor: inactive; Cycloheximide cs: inactive; Pf growth 96h: 3.3µM

How did O=C(N/N=C/c1ccsc1)c1cc(-c2ccncc2)nc2ccccc12 do in these assays?
Pf growth 48h: inconclusive; MARV entry inh: inconclusive; LASV entry inh: inconclusive; Shiga inhibitor: inactive; Cycloheximide cs: inactive; Pf growth 96h: inconclusive

Results for Clc1ccccc1-c1nc(-c2ccccc2)n[nH]1 ?
Pf growth 48h: inactive; MARV entry inh: inactive; LASV entry inh: inconclusive; Shiga inhibitor: 125; Cycloheximide cs: 53

What do the screens show for `Cc1[nH]c(=O)[nH]c(=O)c1NS(=O)(=O)c1ccc2c(c1)CCCC2`?
Pf growth 48h: inactive; MARV entry inh: inactive; LASV entry inh: inactive; Shiga inhibitor: inactive; Cycloheximide cs: inactive

What do the screens show for `CCOc1ccccc1C(=O)Nc1cccc(-c2ccc(N3CCOCC3)nn2)c1`?
Pf growth 48h: inconclusive; MARV entry inh: inconclusive; LASV entry inh: inconclusive; Pf growth 96h: 9.28µM

What do the screens show for `COc1ccccc1C(=O)Nc1ccc(OCc2cc(=O)n3ccc(C)cc3n2)cc1`?
LASV entry inh: inactive

What do the screens show for `Cc1ccc(NC(=O)NNS(=O)(=O)c2ccc(Br)cc2)cc1`?
Pf growth 48h: inactive; MARV entry inh: inconclusive; LASV entry inh: inactive; Shiga inhibitor: inactive; Cycloheximide cs: inactive; Pf growth 96h: inactive

Results for N=C1C(c2nc3ccccc3s2)=C(O)CN1NC(=O)c1ccco1 ?
Pf growth 48h: inactive; Shiga inhibitor: inactive; Cycloheximide cs: inactive; Pf growth 96h: inactive

What do the screens show for `O=C(CCc1ccccc1)C(=O)N1CCCC(C(=O)c2cccc(Cl)c2)C1` (stereo unspecified)?
Pf growth 48h: inactive; MARV entry inh: inactive; LASV entry inh: inactive; Shiga inhibitor: inactive; Cycloheximide cs: inactive; Pf growth 96h: inconclusive

What do the screens show for `CCOC(=O)CSc1nnc(NC(=O)c2cccc(S(=O)(=O)N3CCCCCC3)c2)s1`?
Pf growth 48h: inactive; MARV entry inh: inactive; LASV entry inh: inconclusive; Shiga inhibitor: inactive; Cycloheximide cs: inactive; Pf growth 96h: inconclusive

How did C[n+]1ccccc1/C=C/c1ccc2ncccc2c1 do in these assays?
Pf growth 48h: 1.2µM; Shiga inhibitor: 40; Cycloheximide cs: 27; Pf growth 96h: inconclusive

Results for CN(CC(=O)Nc1ccc(Br)cc1)Cc1ccccc1 ?
Pf growth 48h: inactive; Shiga inhibitor: inactive; Cycloheximide cs: 19; Pf growth 96h: inactive

How did Cc1cc(C(=O)CSc2nc3ccccc3c(=O)[nH]2)c(C)n1CC1CCCO1 (stereo unspecified) do in these assays?
Pf growth 48h: inactive; MARV entry inh: inconclusive; LASV entry inh: inactive; Shiga inhibitor: 143; Cycloheximide cs: 43; Pf growth 96h: inactive

What do the screens show for `CCNC(=O)C(=O)N/N=C/c1cc([N+](=O)[O-])ccc1O`?
Pf growth 48h: inconclusive; MARV entry inh: inconclusive; LASV entry inh: inactive; Shiga inhibitor: inactive; Cycloheximide cs: inactive; Pf growth 96h: 10µM

How did CC1CCc2sc(-c3n[nH]c(=S)o3)cc2C1 (stereo unspecified) do in these assays?
Pf growth 48h: inactive; Shiga inhibitor: 41; Cycloheximide cs: 19; Pf growth 96h: inactive

How did COc1cc(OC)cc(C(=O)Nc2cc(-c3nc4ccccc4[nH]3)ccc2C)c1 do in these assays?
MARV entry inh: inactive; LASV entry inh: inconclusive

How did CCOc1ccc(C(=O)Nc2cc(C)on2)cc1 do in these assays?
Pf growth 48h: inactive; MARV entry inh: inconclusive; LASV entry inh: inconclusive; Shiga inhibitor: 73; Cycloheximide cs: 31; Pf growth 96h: inactive

What do the screens show for `O=C(Nc1ccc2nn(-c3ccc(Cl)cc3)nc2c1)c1cc2ccccc2o1`?
LASV entry inh: inactive

How did COc1ccc(-n2c(COc3cccc4ccccc34)nnc2SC(C)C(=O)O)cc1 (stereo unspecified) do in these assays?
Pf growth 48h: inactive; MARV entry inh: inactive; LASV entry inh: inactive; Shiga inhibitor: inactive; Cycloheximide cs: inactive; Pf growth 96h: inconclusive

Results for O=C(Nc1ccccc1)c1ccc(Br)o1 ?
Pf growth 48h: inactive; MARV entry inh: inconclusive; LASV entry inh: inconclusive; Shiga inhibitor: active!; Cycloheximide cs: 43.7; Pf growth 96h: inactive

Results for C[C@@H](C(=O)Nc1ccccc1N1CCOCC1)N1C(=O)C2CCCCC2C1=O (stereo partly specified) ?
MARV entry inh: inactive; LASV entry inh: inactive

High-throughput results from PubChem.
